Shown are actives, neighbours in structure and some others; about 18% of the full set was active somewhere.
TGFb SMAD3 inh: qHTS for Inhibitors of TGF-b; HepG2 CAGA-GFP TGF-b/SMAD3 reporter, GFP fluorescence, 18 h; TGF-beta stimulated, 500 pg/mL final; Potency, µM (doses to about 46.1 µM), usual class: inhibitors; 1.2% of 410,000 active; AID 588855, 2011; note: nearly all actives have a fitted effect of over 65% in size
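HEPG2 CAGA-GFP reporter cells (1000/well, DMEM with 1% FBS) received compounds, then recombinant TGF-beta at 500 pg/mL final for 18 hours at 37 degrees C. Per-cell GFP summed per well was normalised to unstimulated and stimulated DMSO controls before curve fitting.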
DT40 TDP1 no CPT: qHTS for Inhibitors of human tyrosyl-DNA phosphodiesterase 1 (TDP1): qHTS in cells in absence of CPT | DT40 Tdp1-/- hTDP1 cells, no CPT, ATP luminescence, 48 h | Potency, µM (series often up to 46.2 µM), most hits filed as inhibitors | 15% of 420,000 active; note: nearly all actives have a fitted effect of over 55% in size
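No-CPT arm: Tdp1-/-;hTDP1 DT40 cells (400/well) plus compounds, incubated ≥48 hr at 37 °C. Readout CellTiter-Glo luminescence.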
HepG2 viability: qHTS for Inhibitors of TGF-b: Cytotox Counterscreen | 0.76% of 410,000 active | Potency, µM (doses to about 46.1 µM), most hits filed as cytotoxic | HepG2 CAGA-GFP viability, ATP luminescence, 18 h
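CellTiter-Glo luminescence gave cytotoxicity after 18 hours at 37 degrees C. The cells were HepG2 CAGA-GFP in 1% FBS DMEM, stimulated with 500 pg/mL TGF-beta after compound addition. %Activity was normalised to no-cell wells (complete cell-killing) and DMSO (no toxicity), and curves were fitted and classified.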
IL-1B inflam inh: qHTS for Inhibitors of Inflammasome Signaling: IL-1-beta AlphaLISA Primary Screen; 4.7% of 360,000 active; THP-1 LPS/ATP IL-1B secretion, AlphaLISA, 16 h; hits give low values; activity change, % at 57.5 µM; in the data active = activity change below about -50%; inconclusive = mostly about -30% to -49%
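Secreted IL-1B measured by AlphaLISA bead assay after 16 h compound exposure of THP-1 cells; compounds (final up to 57.5 uM) added 1 h before LPS (250 ng/mL) and ATP (1.25 mM) stimulation; lower signal means less secretion.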
TDP1 cell CPT: qHTS for Inhibitors of human tyrosyl-DNA phosphodiesterase 1 (TDP1): qHTS in cells in presence of CPT. chicken DT40 Tdp1-/-;hTDP1 cells + 20 nM CPT, ATP luminescence, 48 h. Potency, µM (doses to about 46.2 µM), actives largely listed as inhibitors. 12% of 420,000 active. AID 686979, 2013; note: nearly all actives have a fitted effect of over 55% in size
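Chicken DT40 Tdp1-/- cells stably complemented with human TDP1 were seeded at 400 cells/well in medium containing 20 nM camptothecin, exposed to pin-transferred compounds, and grown at 37 °C for at least 48 hr. Viability was read as ATP luminescence.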
TDP1 block: qHTS Assay for Inhibitors of Tyrosyl-DNA Phosphodiesterase (TDP1) | Tyrosyl-DNA phosphodiesterase 1 (Homo sapiens), Q9NUW8 | recombinant TDP1, AlphaScreen DNA substrate cleavage | Potency, µM (highest dose often 130 µM), hits mostly inhibitors | 0.28% of 350,000 active | AID 485290, 2010; note: nearly all actives have a fitted effect of over 40% in size
Target sequence (Q9NUW8 whole entry, looked up): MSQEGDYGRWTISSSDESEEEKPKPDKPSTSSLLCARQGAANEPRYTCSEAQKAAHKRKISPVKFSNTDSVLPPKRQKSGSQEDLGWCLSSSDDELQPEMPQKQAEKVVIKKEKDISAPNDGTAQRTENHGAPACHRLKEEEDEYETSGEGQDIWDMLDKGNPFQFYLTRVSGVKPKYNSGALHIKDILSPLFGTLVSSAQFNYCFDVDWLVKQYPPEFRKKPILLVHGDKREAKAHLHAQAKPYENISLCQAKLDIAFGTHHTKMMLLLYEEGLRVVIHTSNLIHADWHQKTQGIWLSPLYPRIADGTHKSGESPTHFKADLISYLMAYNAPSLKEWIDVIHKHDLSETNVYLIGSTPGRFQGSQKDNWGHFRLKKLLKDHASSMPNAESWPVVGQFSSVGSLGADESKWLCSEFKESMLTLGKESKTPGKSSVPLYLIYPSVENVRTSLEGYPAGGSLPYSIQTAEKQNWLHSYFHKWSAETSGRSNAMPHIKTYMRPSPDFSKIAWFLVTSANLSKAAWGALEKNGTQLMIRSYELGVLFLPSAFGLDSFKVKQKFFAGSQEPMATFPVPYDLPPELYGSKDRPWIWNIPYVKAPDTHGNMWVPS
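Recombinant E. coli-expressed Tdp1 (1 nM) preincubated with compound 15 min at RT, then 5'-biotin/3'-phosphotyrosine-FITC DNA substrate (15 nM) added for 5 min. AlphaScreen beads (10 ug/ml) added, 10 min RT; tyrosine-FITC cleavage read as signal loss.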
Numbers stand for hits; i = inactive; ? = inconclusive; nt = no result shown; [ ] = dose if it differs, or a comment. Unless noted, calls come from the whole dose curve; as a rule, active = well fitted curve in the direction sought with a large enough effect; inconclusive = small, poorly fitted or top-dose-only effect, or another doubt; inactive = no such curve, though single readings can be large; an effect the other way counts as inactive or inconclusive.

SMILES	TGFb SMAD3 inh	DT40 TDP1 no CPT	HepG2 viability	IL-1B inflam inh	TDP1 cell CPT	TDP1 block
O=C(COC(=O)c1c2c(nc3ccccc13)/C(=C\c1ccco1)CC2)NC1CCCC1	?	23.1µM	i	i	16.4µM	nt
COc1ccc(CCNc2nc(SCc3cccc(Cl)c3)nc3ccccc23)cc1OC	i	8.2µM	i	nt	?	i
CCCc1nc(SCC(=O)Nc2nccs2)c2ccccc2n1	i	?	i	i	i	i
Cc1ccc(CNC(=O)CSc2nnc(CNC(=O)c3ccccc3)o2)cc1	i	i	i	-73	i	i
CCc1c(N)nc(N)nc1Nc1ccccc1Cl	i	21µM	i	i	18µM	nt
O=C(CCSCc1ccccc1Cl)NC1CCCC1	i	i	i	i	i	i
Cn1c(Sc2ccc(Br)cc2)c(C=O)c2ccccc21	i	13µM	i	-80.5	?	i
Cc1cccc(-c2nc(CCNC(=O)Cc3ccccc3)cs2)c1	i	20.6µM	i	nt	?	i
O=C(C=Cc1ccc2c(c1)OCO2)c1ccccc1	?	16µM	i	-72	?	nt
Cc1ccc(CC(Cc2nc3ccccc3[nH]2)c2nc3ccccc3[nH]2)cc1 (configuration not stated)	nt	26.6µM	nt	nt	26.6µM	i
Cc1c(C)c2ccc(OCC(=O)NCCN3CCOCC3)cc2oc1=O	i	i	i	i	i	i
COc1ccc2nnc(-c3ccc(C(F)(F)F)cc3)n2n1	i	?	i	i	i	nt
CN(C)C(=O)CCc1ccc2c3c([nH]c2c1)[C@]1(C)[C@@H](C(=O)N2CCOCC2)C[C@H](CC(=O)NCCC2=CCCCC2)C(=O)N1CC3	i	i	i	i	i	i
CCSc1nnc(NC(=O)CSc2nc3c(c(=O)n2C)SC(C)C3)s1 (configuration not stated)	i	11.2µM	i	i	14.6µM	i
Cc1ccc(S(=O)(=O)N2CCC(C(=O)OCC(=O)N(Cc3ccccc3)C(C)(C)C)CC2)cc1C	?	?	i	i	?	nt
COC(=O)c1ccc(NC(=S)NCCc2cccc(C)c2)cc1	i	?	i	i	?	i
Cc1ccc(-n2c3c(cc(C(=O)Nc4cccc(Cl)c4)c2=O)C(=O)CC(C)(C)C3)cc1	i	i	i	nt	i	i
CSCC[C@H](N)C(=O)N[C@@H](CCC(=O)O)C(=O)N[C@H](C(=O)NCC(=O)N[C@@H](Cc1c[nH]c2ccccc12)C(=O)N[C@@H](Cc1ccc(O)cc1)C(=O)N[C@@H](CCCNC(=N)N)C(=O)N[C@@H](CO)C(=O)N1CCC[C@H]1C(=O)N[C@@H](Cc1ccccc1)C(=O)N[C@@H](CO)C(=O)N[C@@H](CCCNC(=N)N)C(=O)N[C@H](C(=O)N[C@H](C(=O)N[C@@H](Cc1cnc[nH]1)C(=O)N[C@@H](CC(C)C)C(=O)N[C@@H](Cc1ccc(O)cc1)C(=O)N[C@@H](CCCNC(=N)N)C(=O)N[C@@H](CC(N)=O)C(=O)NCC(=O)N[C@@H](CCCCN)C(=O)O)C(C)C)C(C)C)C(C)C	nt	nt	nt	nt	nt	i
Cc1cc(C)n(-c2nc3ccccc3nc2Nc2ccc(Cl)c(C(=O)OC(C)C)c2)n1	i	i	i	nt	i	i[12.3 µM]
CCc1nn(CCCC(=O)NCc2cc(Br)ccc2OC)c(=O)c2cc3occc3n12	i	?	i	-56	?	i
CCOc1ccc2[nH]c3c(NCCCOC)ncnc3c2c1	i	?	i	-54	?	nt
O=C(Nc1cccc(S(=O)(=O)N2CCOCC2)c1)C1CCN(S(=O)(=O)c2ccccc2)CC1	i	i	i	i	?	i
O=C(NC(=S)N1CCc2ccccc21)c1ccccc1	i	18.4µM	i	i	20.6µM	i
COc1ccc(-c2csc3ncnc(N4CCN(c5ccccc5O)CC4)c23)cc1	i	16.4µM	i	i	?	i
CC(C)c1ccc(-c2csc3ncnc(N4CCN(C)CC4)c23)cc1	i	11.6µM	i	-91.6	16.4µM	nt
SMILES	TGFb SMAD3 inh	DT40 TDP1 no CPT	HepG2 viability	IL-1B inflam inh	TDP1 cell CPT	TDP1 block
Clc1ccc(/C=N/NC(=Nc2ccccc2)c2ccccn2)c(Cl)c1	i	29.1µM	i	i	?	i
COc1cccc(C2C(C(=O)Nc3ccc(Cl)cc3)=C(C)Nc3c(C(=O)Nc4ccccc4)cnn32)c1OC (configuration not stated)	i	?	i	nt	23µM	i
CC(C)(C)OC(=O)C[C@H]1C/C=C\C[C@@H](CC(=O)N(CCO)Cc2ccccc2)C(=O)NC[C@@H](c2ccccc2)OC1=O	?	18.4µM	i	i	?	i
O=C(C[n+]1ccccc1Br)c1ccc(Cl)cc1	i	14µM	i	nt	?	nt
Cc1ccc(C)c(N2CCN(C(=O)C3CCN(c4nc5ccc(C)cc5[nH]4)CC3)CC2)c1	i	2.31µM	i	nt	4.11µM	i
CCOC(=O)CCNC(=O)N1CCN(S(=O)(=O)c2ccc3c(ccn3C)c2)CC1	i	nt	i	nt	nt	i
CN(C)c1cccc(CNC(=O)c2ccc3nc([C@@H]4O[C@H](CO)[C@H](O)[C@H](O)[C@H]4O)[nH]c3c2)c1	i	i	i	i	i	nt
O=C(NCc1ccccc1)c1ccc(N2CCC3(CC2)CC(c2ccc(Cl)cc2)=NO3)c([N+](=O)[O-])c1	?	?	i	?	6.51µM	nt
CCN1CCN(c2ccc(NS(=O)(=O)c3c(C)nc4sccn4c3=O)cc2Cl)CC1	?	?	i	nt	?	i
CCOC(=O)c1c2c(n(-c3ccc(OC)cc3)c1C)C(=O)C(=O)c1ccccc1-2	?	2.06µM	3.16µM	i	3.26µM	nt
CC(CCCN1CCCC1)Nc1ccnc2cc(Cl)ccc12 (configuration not stated)	i	23.1µM	i	?	?	nt
NC(=O)c1ccc(-n2nnnc2SCC(=O)Nc2ccccc2)cc1	i	i	i	i	i	nt
CCOc1ccc(CNS(=O)(=O)c2ccc(-c3coc(C)n3)cc2)cc1	i	18µM	i	nt	?	nt
c1ccc(NCCC2OCC3(CO2)COC(CCNc2ccccc2)OC3)cc1 (configuration not stated)	i	?	i	i	?	nt
COCCCNC(=O)C1CCN(c2nnc(-n3cccc3CNc3ccc(C)cc3)s2)CC1	nt	i	i	nt	i	i
CN(C)CC(=O)Nc1ccc(S(N)(=O)=O)cc1	i	i	i	i	i	i
C=CCN1C(=O)C(Cc2cccc(Cl)c2)SC1=Nc1ccc(C(=O)O)cc1 (configuration not stated)	i	i	i	i	i	i
COc1ccc(N2CCN(C(=O)CS(=O)Cc3nc(-c4ccc(OC)c(OC)c4)oc3C)CC2)cc1 (configuration not stated)	i	?	i	i	?	i
Cc1cc(C)c2oc(-c3ccc(C)c(NC(=S)NC(=O)/C=C/c4ccco4)c3)nc2c1	i	?	i	i	?	i
CCOC(=O)c1c(C)[nH]c(C(=O)NNC(=O)c2ccccc2)c1C	i	i	i	i	i	i
O=C(NC1CCCC1)c1sc(=S)n2c1[nH]c(=O)c1ccccc12	i	?	i	-84.5	20.6µM	i
O=C(Nc1ccc(Br)cc1)Nc1nc2c(s1)CCCCCC2	i	18µM	i	nt	15µM	i

Bioassay records from PubChem BioAssay.
